Assay [1] can be described thus: binders of probe aFSTL3 on microarray, primary screen, stem cell growth factor project, biochemical, small-molecule microarray, fluorescence 635/667 (AID 1064).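 Note: measures binding of the biotinylated anti-FSTL3 antibody to printed compounds.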 The note with it: higher = more signal.
A short description of assay [2]: binders from COS7 lysate, DM2A8 probe, primary screen, torsin A project, cell lysate, small-molecule microarray, fluorescence 635/667 (AID 1065). To be noted: higher = more signal, COS7 lysate expressing mutant human TOR1A.
Assay [3] can be described thus: binders of probe aFGF2 on microarray, primary screen, stem cell growth factor project, biochemical, small-molecule microarray, fluorescence 635/667 (AID 1067).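 Note: measures binding of biotinylated aFGF2 protein to printed compounds on slides; z-score merges feature fluorescence and signal-to-noise across triplicate slides.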 The note with it: higher = more signal.
Assay [4] is described as follows: binders of probe aFGF10 on microarray, primary screen, stem cell growth factor project, biochemical, small-molecule microarray, fluorescence 635/667 (AID 1071).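 Note: score merges 667 nm spot intensity and signal to noise from triplicate slides.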 To be noted: higher = more signal.
Assay [5] addresses Neurogenic locus notch homolog protein 2 (Homo sapiens) (UniProt Q04721). Kind of assay: Notch2 binders on small-molecule microarrays, primary screen, biochemical, small-molecule microarray, 635 nm fluorescence, stem cell growth factors (AID 1073). The note with it: Notch2 binding, higher = more signal.
For assay [6], the target named is Pro-neuregulin-1, membrane-bound isoform (Homo sapiens) (UniProt Q02297). Kind of assay: NRG1 binders on small-molecule microarrays, primary screen, psychiatric disease protein project, biochemical, small-molecule microarray, fluorescence 635/667 (AID 1075).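 Note: score combines 667 nm spot fluorescence with signal to noise.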 To be noted: NRG1 binding, 635 nm fluorescence, higher = more signal.
In assay [7] the test system is Neuregulin-1 EGF-like domain. In words: binders of neuregulin-1 EGF-like domain, primary screen, biochemical, small-molecule microarray, 635 nm fluorescence (AID 1081).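 Note: binding of the protein to compounds printed on small-molecule microarray slides.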 To be noted: small-molecule microarray binding, higher = more signal.
Assay [8] is described as follows: FRG1 promoter luciferase signal modulators, primary screen, FRG1 inhibition for FSHD, cell-based, C2C12 myotubes, firefly/Renilla luciferase, luminescence (AID 1084). The note with it: higher = more signal, called active from +8 up or from −8 down.
A short description of assay [9]: binders of probe aFST on microarray, primary screen, stem cell growth factor project, biochemical, small-molecule microarray, fluorescence 635/667 (AID 1086).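 Note: score merges 667 nm fluorescence with signal-to-noise of each printed compound spot.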 The note with it: higher = more signal.
Assay [10] in a line: binders of probe aHhip on microarray, primary screen, stem cell growth factor project, biochemical, small-molecule microarray, fluorescence 635/667 (AID 1087).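 Note: score merges spot fluorescence at 667nm with spot signal to noise ratio.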 To be noted: higher = more signal.
The test system of assay [11] is PRMT1 (protein arginine N-methyltransferase 1). Kind of assay: PRMT1 binders on small-molecule microarrays, primary screen, biochemical, small-molecule microarray, 635 nm fluorescence (AID 1088).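 Note: binding of Prmt1 protein to compounds spotted on small-molecule microarray slides.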 To be noted: small-molecule microarray binding, higher = more signal.
Assay [12] can be described thus: yeast growth modulation, basal conditions, primary screen, YJM789 clinical isolate, OD600, 24 h (AID 1089).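 Note: growth of clinical yeast isolate S. cerevisiae YJM 789 seeded 1000 cells per well; test concentration not given here.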 To be noted: S. cerevisiae YJM789 growth, higher = more signal, called active from +8 up or from −8 down.
A short description of assay [13]: fission yeast growth modulation, primary screen, strain 972, OD600, 24 h, no modulator (AID 1090).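 Note: basal condition with compound alone and no growth modifier present; test concentration not given here.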 To be noted: S. pombe 972 growth, higher = more signal, called active from +8 up or from −8 down.
The nature of assay [14]: S. cerevisiae growth modulation with rapamycin, primary screen, strain BY4716, OD600, 96 h (AID 1091). Note: test concentration not given here. The note with it: higher = more signal, called active from +8 up or from −8 down.
The target in assay [15] is Torsin-1A-interacting protein 2 (Homo sapiens) (UniProt Q8NFQ8). In words: LULL1 binders on small-molecule microarray, primary screen, cell lysate, human LULL1 lysate, 635/667 nm fluorescence (AID 1092).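 Note: probe is lysate of COS7 cells overexpressing human LULL1; score merges per-feature 667 nm fluorescence with signal-to-noise.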 The note with it: hLULL1 lysate binding, 635 nm fluorescence, higher = more signal.
Assay [16] can be described thus: E. coli growth modulation, two-sided OD650, primary screen, E. coli filamentation project, strain DRC41, 24 h (AID 1093).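 Note: MC1000 strain lacking acrAB efflux and sulA so SOS filamentation is blocked; test concentration not given here.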 The note with it: OD650, 24 h, higher = more signal, called active from +8 up or from −8 down.
Assay [17] in a line: small-molecule microarray binders of probe aLefty2, primary screen, biochemical, biotinylated probe, 635/667 nm fluorescence (AID 1094).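 Note: score merges spot fluorescence near 667 nm with spot signal-to-noise ratio.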 The note with it: higher = more signal.
The subject of assay [18] is Noggin (protein binding on small-molecule microarray). In words: Noggin binders on small-molecule microarray, primary screen, biochemical, 635/667 nm fluorescence (AID 1095).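 Note: score merges 667 nm feature fluorescence with signal to noise over triplicate slides.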 The note with it: 635 nm fluorescence, higher = more signal.
For assay [19], the target named is Neurogenic locus notch homolog protein 3 (Homo sapiens) (UniProt Q9UM47). In words: NOTCH3 binders on small-molecule microarray, primary screen, biochemical, 635/667 nm fluorescence (AID 1096). The note with it: NOTCH3 binding, 635 nm fluorescence, higher = more signal.
Sequence of Neurogenic locus notch homolog protein 3 (Homo sapiens) (Q9UM47 whole entry, looked up): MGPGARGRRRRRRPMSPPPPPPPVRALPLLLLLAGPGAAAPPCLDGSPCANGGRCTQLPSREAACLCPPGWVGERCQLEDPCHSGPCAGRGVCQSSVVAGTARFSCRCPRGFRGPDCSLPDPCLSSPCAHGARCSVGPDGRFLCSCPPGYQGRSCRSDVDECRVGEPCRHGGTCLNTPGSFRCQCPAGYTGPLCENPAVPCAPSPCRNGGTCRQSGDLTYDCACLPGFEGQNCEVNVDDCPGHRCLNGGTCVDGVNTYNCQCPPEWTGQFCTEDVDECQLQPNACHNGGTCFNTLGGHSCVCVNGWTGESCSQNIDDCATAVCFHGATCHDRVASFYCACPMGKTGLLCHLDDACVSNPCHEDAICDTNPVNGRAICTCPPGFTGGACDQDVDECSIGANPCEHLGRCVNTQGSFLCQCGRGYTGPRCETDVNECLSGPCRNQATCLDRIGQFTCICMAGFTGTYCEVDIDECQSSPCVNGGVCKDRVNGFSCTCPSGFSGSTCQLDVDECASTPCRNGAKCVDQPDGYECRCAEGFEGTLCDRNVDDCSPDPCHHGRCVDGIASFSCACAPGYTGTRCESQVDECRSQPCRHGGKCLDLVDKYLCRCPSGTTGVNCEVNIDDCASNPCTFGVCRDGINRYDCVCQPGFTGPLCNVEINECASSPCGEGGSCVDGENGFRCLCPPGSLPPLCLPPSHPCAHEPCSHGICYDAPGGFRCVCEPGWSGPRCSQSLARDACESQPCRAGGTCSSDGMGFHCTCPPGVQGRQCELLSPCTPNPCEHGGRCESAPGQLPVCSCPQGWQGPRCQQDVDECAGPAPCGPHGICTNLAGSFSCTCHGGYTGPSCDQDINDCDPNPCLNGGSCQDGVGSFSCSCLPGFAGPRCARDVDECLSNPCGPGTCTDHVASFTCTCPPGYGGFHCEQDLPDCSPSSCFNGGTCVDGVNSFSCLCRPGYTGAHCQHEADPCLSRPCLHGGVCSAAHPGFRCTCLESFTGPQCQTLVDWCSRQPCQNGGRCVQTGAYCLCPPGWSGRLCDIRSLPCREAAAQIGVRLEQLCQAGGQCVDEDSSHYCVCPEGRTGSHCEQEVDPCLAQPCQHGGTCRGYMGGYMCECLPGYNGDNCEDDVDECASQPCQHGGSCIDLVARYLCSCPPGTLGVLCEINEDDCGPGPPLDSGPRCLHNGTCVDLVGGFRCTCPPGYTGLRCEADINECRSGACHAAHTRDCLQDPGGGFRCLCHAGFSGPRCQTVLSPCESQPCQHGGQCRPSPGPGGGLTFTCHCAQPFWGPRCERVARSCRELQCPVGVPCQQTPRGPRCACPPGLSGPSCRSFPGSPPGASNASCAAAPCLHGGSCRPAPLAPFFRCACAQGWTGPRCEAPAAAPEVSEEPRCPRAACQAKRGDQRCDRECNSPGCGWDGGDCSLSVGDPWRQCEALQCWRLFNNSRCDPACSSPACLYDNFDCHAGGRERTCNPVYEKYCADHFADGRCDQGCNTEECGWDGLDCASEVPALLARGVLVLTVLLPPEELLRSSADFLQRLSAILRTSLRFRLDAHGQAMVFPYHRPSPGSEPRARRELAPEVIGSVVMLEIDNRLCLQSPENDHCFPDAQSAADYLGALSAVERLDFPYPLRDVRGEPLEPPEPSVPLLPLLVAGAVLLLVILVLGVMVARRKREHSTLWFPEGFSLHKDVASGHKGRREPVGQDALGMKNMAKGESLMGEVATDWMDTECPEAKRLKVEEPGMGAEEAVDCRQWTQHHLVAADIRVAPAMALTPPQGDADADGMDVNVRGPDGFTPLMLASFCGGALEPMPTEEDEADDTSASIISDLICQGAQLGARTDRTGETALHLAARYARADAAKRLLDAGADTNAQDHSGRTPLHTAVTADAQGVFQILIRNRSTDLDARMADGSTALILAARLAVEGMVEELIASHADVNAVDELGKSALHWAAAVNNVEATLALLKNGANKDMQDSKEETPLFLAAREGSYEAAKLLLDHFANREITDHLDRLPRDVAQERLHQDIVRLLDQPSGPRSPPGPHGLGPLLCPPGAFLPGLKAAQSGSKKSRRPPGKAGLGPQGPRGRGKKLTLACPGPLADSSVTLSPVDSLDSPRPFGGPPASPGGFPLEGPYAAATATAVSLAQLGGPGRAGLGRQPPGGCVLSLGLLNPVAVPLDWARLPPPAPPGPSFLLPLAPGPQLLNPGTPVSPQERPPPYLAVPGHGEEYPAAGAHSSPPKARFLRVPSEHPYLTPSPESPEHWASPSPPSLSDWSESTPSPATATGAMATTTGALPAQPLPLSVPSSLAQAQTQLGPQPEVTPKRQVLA
Assay [20] is described as follows: small-molecule microarray binders of probe aEGFR, primary screen, biochemical, biotinylated probe, 635/667 nm fluorescence (AID 1097).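 Note: probe is a biotinylated anti-EGFR antibody binding compounds printed on slides; score combines fluorescence near 667 nm and signal to noise of each spot.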 To be noted: higher = more signal.

The source made the active and inactive calls.

Sequence of Neurogenic locus notch homolog protein 2 (Homo sapiens) (Q04721 whole entry, looked up, canonical isoform): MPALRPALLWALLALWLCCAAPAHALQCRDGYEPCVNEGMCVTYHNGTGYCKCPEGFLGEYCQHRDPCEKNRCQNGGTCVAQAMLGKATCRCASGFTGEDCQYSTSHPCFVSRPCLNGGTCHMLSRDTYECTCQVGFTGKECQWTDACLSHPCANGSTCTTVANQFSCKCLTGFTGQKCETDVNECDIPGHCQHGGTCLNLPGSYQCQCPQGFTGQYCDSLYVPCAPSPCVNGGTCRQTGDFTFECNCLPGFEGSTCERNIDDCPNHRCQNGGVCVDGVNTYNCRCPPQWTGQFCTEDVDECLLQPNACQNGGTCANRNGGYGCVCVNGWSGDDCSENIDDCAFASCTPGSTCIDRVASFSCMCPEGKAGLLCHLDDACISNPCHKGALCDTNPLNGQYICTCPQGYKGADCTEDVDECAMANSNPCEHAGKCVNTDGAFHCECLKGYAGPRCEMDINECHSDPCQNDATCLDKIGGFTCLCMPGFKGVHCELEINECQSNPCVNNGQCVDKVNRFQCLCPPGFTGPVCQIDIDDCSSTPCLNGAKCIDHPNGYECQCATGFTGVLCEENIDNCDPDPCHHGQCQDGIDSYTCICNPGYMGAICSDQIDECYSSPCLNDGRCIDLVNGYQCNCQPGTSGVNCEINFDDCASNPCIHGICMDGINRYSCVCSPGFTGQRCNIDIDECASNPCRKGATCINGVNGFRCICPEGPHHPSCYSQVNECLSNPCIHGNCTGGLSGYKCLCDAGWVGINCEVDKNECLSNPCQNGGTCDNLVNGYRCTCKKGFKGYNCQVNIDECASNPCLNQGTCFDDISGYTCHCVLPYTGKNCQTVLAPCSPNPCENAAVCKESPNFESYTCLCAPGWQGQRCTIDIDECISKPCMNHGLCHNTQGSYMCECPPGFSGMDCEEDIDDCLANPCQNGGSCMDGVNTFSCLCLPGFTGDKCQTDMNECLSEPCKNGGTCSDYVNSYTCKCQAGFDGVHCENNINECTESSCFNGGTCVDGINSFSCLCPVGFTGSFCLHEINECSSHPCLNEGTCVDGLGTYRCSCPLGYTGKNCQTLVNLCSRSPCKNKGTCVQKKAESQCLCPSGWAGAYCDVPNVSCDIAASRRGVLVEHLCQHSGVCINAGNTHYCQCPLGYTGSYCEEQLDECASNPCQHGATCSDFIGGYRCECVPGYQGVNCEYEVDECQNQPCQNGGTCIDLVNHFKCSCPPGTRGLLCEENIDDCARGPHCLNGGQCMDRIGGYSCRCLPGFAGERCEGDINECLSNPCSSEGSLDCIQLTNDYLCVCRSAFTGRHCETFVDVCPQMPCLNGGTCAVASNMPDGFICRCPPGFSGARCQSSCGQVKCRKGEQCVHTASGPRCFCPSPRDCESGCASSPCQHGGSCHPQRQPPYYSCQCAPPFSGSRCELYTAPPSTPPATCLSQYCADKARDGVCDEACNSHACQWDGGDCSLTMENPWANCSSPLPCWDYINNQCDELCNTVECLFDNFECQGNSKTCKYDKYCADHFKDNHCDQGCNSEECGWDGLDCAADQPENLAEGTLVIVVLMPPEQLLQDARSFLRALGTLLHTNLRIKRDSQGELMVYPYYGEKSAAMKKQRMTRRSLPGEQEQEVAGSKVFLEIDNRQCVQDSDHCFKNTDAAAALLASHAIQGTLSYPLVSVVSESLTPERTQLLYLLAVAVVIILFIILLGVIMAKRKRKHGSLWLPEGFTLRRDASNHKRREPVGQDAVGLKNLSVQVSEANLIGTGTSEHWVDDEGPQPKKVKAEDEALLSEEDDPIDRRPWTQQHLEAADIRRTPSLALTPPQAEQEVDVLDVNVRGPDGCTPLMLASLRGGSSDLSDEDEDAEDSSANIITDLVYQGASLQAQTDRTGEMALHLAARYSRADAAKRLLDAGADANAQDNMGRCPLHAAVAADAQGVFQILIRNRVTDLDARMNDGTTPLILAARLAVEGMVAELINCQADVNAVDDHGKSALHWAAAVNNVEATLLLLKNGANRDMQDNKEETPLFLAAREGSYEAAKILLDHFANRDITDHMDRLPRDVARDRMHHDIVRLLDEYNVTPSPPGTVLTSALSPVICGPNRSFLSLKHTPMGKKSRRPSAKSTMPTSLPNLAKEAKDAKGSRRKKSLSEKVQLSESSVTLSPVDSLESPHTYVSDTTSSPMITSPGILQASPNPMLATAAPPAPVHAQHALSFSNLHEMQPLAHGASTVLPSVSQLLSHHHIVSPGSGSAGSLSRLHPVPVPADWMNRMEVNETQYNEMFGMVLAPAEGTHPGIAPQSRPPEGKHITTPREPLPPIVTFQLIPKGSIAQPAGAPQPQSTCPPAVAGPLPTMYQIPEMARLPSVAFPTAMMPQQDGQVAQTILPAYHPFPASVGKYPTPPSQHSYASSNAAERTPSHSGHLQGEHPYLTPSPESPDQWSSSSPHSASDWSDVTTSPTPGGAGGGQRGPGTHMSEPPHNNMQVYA

For the molecule `CSCC[C@@H]1NC(=O)CC=C[C@@H](C)COC(=O)[C@H](C)COC1=O`, the composite z-score is -1.1 in assay [1]; 2.81 in assay [2]; -0.355 in [3]; -1.11 in assay [4]; -0.979 in [5]; -1.94 in assay [6]. For the same molecule, the composite z-score is -0.169 in [7]; -0.242 in [9]; 0.487 in assay [10]; 1.53 in assay [11]; -0.265 in [15]; -0.295 in assay [17]. Also, the composite z-score is 2.11 in assay [18], 0.883 in assay [19] and 0.702 in assay [20]. Besides, the z-score in assay [8] was -1.13 (inactive); in [12] it was -2.12 (inactive); in assay [13] it was -1.99 (inactive); in assay [14], -0.894 (inactive); in [16], 0.453 (inactive).
As for `CC(=O)OC[C@H]1O[C@@H](ON=C(C)CCC(=O)OC[C@H]2O[C@H](C#Cc3ccccc3)C=C[C@@H]2Oc2ccc(C)cc2)[C@H](OC(C)=O)[C@@H](OC(C)=O)[C@@H]1OC(C)=O`, the composite z-score in [1] was -0.65; in assay [2], 0.745; in [3] it was 0.0309; in [4], 1.12; in assay [5], 0.951; in assay [6], 0.51. The composite z-score in [7] was 0.938; in assay [9], 0.31; in [10] it was -0.0994; in assay [11], 1.54; in assay [15] it was 2.3; in assay [17] it was -0.122. The figures for the composite z-score in assay [18], in [19] and in [20] were 1.36, 0.936 and -0.0455, respectively. The z-score in [8] is 0.66 (inactive); in [12], 0.82 (inactive); in assay [13] it was 0.882 (inactive); in assay [14], -0.211 (inactive); in assay [16] it was 0.142 (inactive).
As for `C=CC[C@@H]1C=C[C@H](ON=C(C)CCN2CCCc3nc(C)c(C)cc32)[C@@H](CO)O1`, the composite z-score is 0.886 in assay [1]; 1.26 in [2]; 0.208 in [3]; 0.435 in assay [4]; 0.945 in assay [5]; -0.387 in [6]. For the same molecule, the composite z-score in assay [7] was 0.83; in [9], 1.48; in assay [10] it was 1.31; in assay [11], 1.4; in assay [15], 0.644; in assay [17] it was 0.475. The composite z-score was determined as 1.09 in [18], 0.946 in [19] and 0.142 in assay [20]. The z-score was 1.67 (inactive) in assay [8]; -0.367 (inactive) in [12]; 0.323 (inactive) in [13]; -0.184 (inactive) in [14]; 1.05 (inactive) in assay [16].
Turning to `CC(=O)OC[C@H]1O[C@H](CC=NO[C@@H](C)c2cc(-c3c(C)cc(C)cc3C)no2)C=C[C@@H]1OC(C)=O`, the composite z-score in assay [1] was -0.357; in assay [2] it was -0.264; in assay [3], -0.1; in assay [4], 0.149; in assay [5] it was 0.0166; in assay [6], -0.291. Further, the composite z-score was -0.736 in assay [7]; -0.122 in assay [9]; -0.0994 in assay [10]; -0.0654 in assay [11]; -0.382 in assay [15]; -0.212 in assay [17]. In addition, the composite z-score in assay [18] is 0.342; in assay [19], 0.106; in [20], -0.0662. Moreover, the z-score in [8] is 1.03 (inactive); in assay [12], 0.208 (inactive); in assay [13], -0.0489 (inactive); in [14], 0.523 (inactive); in assay [16], -0.542 (inactive).
For `COCOc1ccc(Br)cc1C(=O)C=Cc1ccc2c(c1)OCO2`, the composite z-score is -0.289 in assay [1]; 0.738 in assay [2]; -0.0878 in [3]; 0.313 in assay [4]; 0.315 in [5]; -0.302 in [6]. Further, the composite z-score in [7] was -0.645; in assay [9] it was 0.13; in [10], -0.226; in assay [11], 0.253; in assay [15] it was -0.57; in [17], -0.16. The composite z-score in assay [18] is 0.698; in assay [19] it was 0.0871; in [20], -0.0834. Besides, the z-score in [8] was -2.06 (inactive); in [12], -0.827 (inactive); in assay [13] it was -7.01 (inactive); in [14], 32.1 (active); in assay [16], 0.368 (inactive).

For the origin of these results see PubChem BioAssay.
